In PubChem BioAssay AID743314 (Broad Institute, 2014):
Entries with a potency or affinity are not part of this list. Records with an inconclusive call do not appear. Activity calls are given as the source filed them.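 Rule for the calls: active = fitted half-maximal concentration no higher than twice the top tested dose, in every repeat run; inconclusive = repeat runs disagree, poor fit, or flat partial inhibition; inactive = the rest.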

Target: Endoplasmic reticulum aminopeptidase 1 (Homo sapiens) (UniProt Q9NZ08)
Sequence (Q9NZ08 whole entry, looked up): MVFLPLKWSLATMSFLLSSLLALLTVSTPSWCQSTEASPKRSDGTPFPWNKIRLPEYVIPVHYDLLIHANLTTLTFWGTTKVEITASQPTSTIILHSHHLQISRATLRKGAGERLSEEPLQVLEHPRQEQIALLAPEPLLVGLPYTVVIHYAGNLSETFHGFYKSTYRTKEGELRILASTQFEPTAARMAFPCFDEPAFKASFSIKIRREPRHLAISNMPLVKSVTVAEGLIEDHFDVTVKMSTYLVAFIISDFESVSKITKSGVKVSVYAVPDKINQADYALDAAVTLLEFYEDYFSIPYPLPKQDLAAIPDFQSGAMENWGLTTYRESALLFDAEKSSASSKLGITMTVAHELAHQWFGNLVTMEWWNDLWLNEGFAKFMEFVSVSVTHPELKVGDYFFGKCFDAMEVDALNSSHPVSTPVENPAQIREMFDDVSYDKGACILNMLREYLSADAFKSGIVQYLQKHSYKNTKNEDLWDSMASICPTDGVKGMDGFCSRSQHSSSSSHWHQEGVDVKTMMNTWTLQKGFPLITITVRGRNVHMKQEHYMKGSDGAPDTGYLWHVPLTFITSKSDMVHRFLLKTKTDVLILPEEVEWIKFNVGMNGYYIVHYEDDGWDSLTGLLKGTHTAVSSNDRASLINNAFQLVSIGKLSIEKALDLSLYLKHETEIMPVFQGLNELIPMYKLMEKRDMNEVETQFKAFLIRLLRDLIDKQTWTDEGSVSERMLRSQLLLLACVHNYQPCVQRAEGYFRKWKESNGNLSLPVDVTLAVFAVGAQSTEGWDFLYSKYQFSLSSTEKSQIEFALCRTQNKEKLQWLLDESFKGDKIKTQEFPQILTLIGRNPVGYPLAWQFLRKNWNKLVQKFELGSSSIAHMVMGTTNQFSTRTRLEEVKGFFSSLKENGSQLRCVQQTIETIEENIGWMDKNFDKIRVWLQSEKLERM
Test: inhibition of human ERAP1 enzyme activity – biochemical, cherry-pick, set 2, plate reader, dose response (AID 743314);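 note: 0% = neutral control wells and -100% = L-leucinethiol positive control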
Conditions: Recombinant ERAP1, Leu-AMC fluorescence, 60 min; series mostly up to 11 µM; activity change, negative = inhibition: at the top concentration

Activity change, negative = inhibition, inactive:
COc1cccc(-c2ccc([C@H]3[C@H]4CN(C(=O)c5cccnc5)CC(=O)N4[C@H]3CO)cc2)c1 23.7%
O=C(c1ccc(F)cc1)N1CC2(C1)[C@H](c1ccccc1)[C@@H](CO)N2Cc1ccccn1 19.7%
C[C@@H]1CN([C@@H](C)CO)C(=O)c2cccc(NC(=O)c3cnccn3)c2O[C@H]1CN(C)Cc1ccc(Cl)c(Cl)c1 17.8%
CN1[C@@H]2c3ccc(/C=C/c4ccccc4)c(=O)n3C[C@@H]2[C@@H](CO)[C@@H]1C(=O)N1CCCCC1 5.69%
N#Cc1c(NC(=O)c2cccc(S(=O)(=O)Nc3ccc(C(=O)O)cc3)c2)sc2c1CCCC2 -7.29%
Cc1cccc(NC(=O)Nc2ccc3c(c2)C(=O)N(C)[C@H]2CC[C@H](CC(=O)O)O[C@H]2CO3)c1 28.6%
Cc1ccc(OCC(=O)Nc2ccc(S(=O)(=O)N(C)C3CCN(C)CC3)cc2)c(C)c1 -1.18%
C[C@@H]1CN([C@@H](C)CO)C(=O)c2cc(NS(=O)(=O)c3ccc(Cl)cc3)ccc2O[C@@H](C)CCCCO[C@@H]1CN(C)C 20.4%
CCN1CCN(c2ccc(S(=O)(=O)N3CCCCC3)cc2NC(=O)c2ccccc2)CC1 -6.46%
CN(C)C(=O)[C@@H]1[C@@H](CO)[C@@H]2Cn3c(ccc(/C=C/c4ccccc4)c3=O)[C@@H]2N1C(=O)c1cnccn1 10.7%
Cc1oc2c(c(C)cc3oc(=O)c(CC(=O)N[C@H](C(=O)O)C(C)C)c(C)c32)c1C -10.3%
C[C@H]1CN([C@@H](C)CO)C(=O)c2cc(NC(=O)CCN3CCOCC3)ccc2O[C@@H]1CN(C)S(=O)(=O)c1ccccc1 22.3%
CC(=O)Nc1ccc2nc(NC(=O)CN3CCOCC3)sc2c1 9.19%
CCOC(=O)N1CCc2c(sc(NC(=O)c3ccc(S(=O)(=O)N4CCCC4)cc3)c2C#N)C1 -2.67%
C[C@H]1CN([C@@H](C)CO)C(=O)c2cccc(NC(=O)Nc3ccc(F)cc3)c2O[C@@H]1CN(C)C(=O)Nc1ccc2c(c1)OCO2 51%
Cc1ccc(-c2cc(C(=O)N3CCCC3)c3ccccc3n2)s1 75.3%
Cc1ccc(NC(=O)C(C)OC(=O)C2CC3CCCC(C2)C3=O)cc1S(=O)(=O)N1CCOCC1 (stereo not drawn) 3.8%
Cc1cccc(C)c1NC(=O)CSc1nnc(NC(=O)c2ccccc2C(=O)O)s1 17.8%
CC(=O)N1CCCCN2[C@H](CO)[C@@H](c3ccc(-c4ccccc4)cc3)[C@H]2C1 32.8%
CCOC(=O)c1nnn(CC(=O)Nc2ccccc2)c1C(=O)OCC -2.98%
O=S(=O)(Nc1cccc(-c2cn3c(n2)SCC3)c1)c1ccccc1F -32.8% [at 5.6 µM]
Cc1nc2cc(NC(=O)C3COc4ccccc4O3)ccc2s1 (stereo not drawn) -0.647%
COc1ccc(S(=O)(=O)N[C@@H]2C=C[C@H](CC(=O)NCc3ccccc3F)O[C@@H]2CO)cc1 20.6%
COc1ccc(CNCc2c(O)c(Cl)cc3c(C)c(C)c(=O)oc23)c(OC)c1 83.8% [at 5.6 µM]
C[C@@H]1CN([C@@H](C)CO)C(=O)Cc2cc(NC(=O)Nc3cccc4ccccc34)ccc2O[C@H]1CN(C)Cc1ccc(C(=O)O)cc1 17.1%
C[C@H](CO)N1C[C@H](C)[C@H](CN(C)C)Oc2c(NC(=O)Nc3ccc(C(F)(F)F)cc3)cccc2C1=O 61.3% [at 5.6 µM]
O=C(Cc1ccccn1)N1CC(=O)N2[C@@H](CO)[C@H](c3ccc(C#CC4CCCC4)cc3)[C@@H]2C1 30.6%
C[C@@H]1CCCCO[C@@H](CN(C)C)[C@H](C)CN([C@H](C)CO)C(=O)c2cc(NS(=O)(=O)c3ccc(Cl)cc3)ccc2O1 14%
CNc1cncc(-c2cccc(C(=O)N(C)C)c2)n1 -17.7%
C[C@H](CO)N1C[C@H](C)[C@@H](CN(C)Cc2ccc(C(=O)O)cc2)OCCCC[C@H](C)Oc2ccc(NC(=O)Nc3ccccc3)cc2C1=O 58.9%
C[C@H](CO)N1C[C@H](C)[C@H](CN(C)C(=O)Nc2ccc(F)cc2)Oc2ccc(NC(=O)CCN3CCOCC3)cc2C1=O 5.52% [at 10 µM]
Cc1cc(S(=O)(=O)c2cc3ccc(O)c(C)c3oc2=O)ccc1F -4.67%
C[C@@H]1CCCCO[C@H](CN(C)C)[C@@H](C)CN([C@H](C)CO)C(=O)c2cc(NS(=O)(=O)c3ccc(Cl)cc3)ccc2O1 25.2% [at 10 µM]
Cc1ccc(NC(=O)C2CCCN2C(=O)c2cccs2)c(C)c1 (stereo not drawn) -10.6%
Cn1c(=O)[nH]c(=O)c2c1[nH]c(=S)n2Cc1ccccc1 -25%
Cc1cccc2sc(N(CCCN(C)C)C(=O)c3ccc4ncsc4c3)nc12 -4.43%
O=C(NCCN1CCCC1)[C@H]1[C@H](CO)[C@H]2Cn3c(cccc3=O)[C@@H]1N2C(=O)NC1CCCC1 25.1%
O=C(CC1CC1)N1[C@@H](CO)[C@@H](c2ccccc2)C12CN(Cc1cc(F)ccc1F)C2 14%
